# Like-named read-outs stand apart in the source and are kept apart here.
# Legend:
# Design in all cases: species or system human, MV4-11 + K-562 + COLO205 + SK-N-BE2 + OVCAR-8
# CDC42BPG = conditions: read-out: apparent Kd, n = 1
# IRAK3 = conditions: read-out: apparent Kd; compound concentrations:100 nM and 1000 nM (sheet 'Samples'); n = 1
# MAPK14 = conditions: read-out: apparent Kd, n = 1
# PIK3CA = conditions: read-out: apparent Kd; compound concentrations:100 nM and 1000 nM (sheet 'Samples'); n = 1
# PIK3CD = conditions: read-out: apparent Kd; compound concentrations:100 nM and 1000 nM (sheet 'Samples'); n = 1
# PIM1 = conditions: read-out: apparent Kd; compound concentrations:100 nM and 1000 nM (sheet 'Samples'); n = 1
# STK16 = conditions: read-out: apparent Kd, n = 1
# MYLK3 = conditions: read-out: apparent Kd; compound concentrations: 100 nM and 1000 nM (sheet 'Samples'), CATDS: 0.26108904226554702; n = 1
# NLK = conditions: read-out: apparent Kd; compound concentrations: 100 nM and 1000 nM (sheet 'Samples'), CATDS: 0.267890772302949; n = 1
# TNIK = conditions: read-out: apparent Kd; compound concentrations: 100 nM and 1000 nM (sheet 'Samples'), CATDS: 0.264395551516103; n = 1
# CAMK4 = conditions: read-out: apparent Kd; compound concentrations:100 nM and 1000 nM (sheet 'Samples'); n = 1
# CDK4 = conditions: read-out: apparent Kd; compound concentrations:100 nM and 1000 nM (sheet 'Samples'); n = 1
# CDKL5 = conditions: read-out: apparent Kd; compound concentrations:100 nM and 1000 nM (sheet 'Samples'); n = 1
# CLK1 = conditions: read-out: apparent Kd; compound concentrations:100 nM and 1000 nM (sheet 'Samples'); n = 1
# GSK3A = conditions: read-out: apparent Kd, n = 1
# GSK3B = conditions: read-out: apparent Kd, n = 1
# ICK = conditions: read-out: apparent Kd; compound concentrations:100 nM and 1000 nM (sheet 'Samples'); n = 1
# MERTK = conditions: read-out: apparent Kd; compound concentrations:100 nM and 1000 nM (sheet 'Samples'); n = 1
# PRKCA = conditions: read-out: apparent Kd, n = 1
# PRKCB = conditions: read-out: apparent Kd; compound concentrations: 100 nM and 1000 nM (sheet 'Samples'), CATDS: 6.3755563095046694E-2; n = 1
# PRKCD = conditions: read-out: apparent Kd, n = 1
# PRKCQ = conditions: read-out: apparent Kd; compound concentrations:100 nM and 1000 nM (sheet 'Samples'); n = 1
# RPS6KA6 = conditions: read-out: apparent Kd; compound concentrations:100 nM and 1000 nM (sheet 'Samples'); n = 1
# RPS6KB1 = conditions: read-out: apparent Kd, n = 1
# CDC42BPA = conditions: read-out: apparent Kd, compound concentrations: 100 nM and 1000 nM (sheet 'Samples'), n = 1
# CDC42BPB = conditions: read-out: apparent Kd, compound concentrations: 100 nM and 1000 nM (sheet 'Samples'), n = 1
# LATS1 = conditions: read-out: apparent Kd, compound concentrations: 100 nM and 1000 nM (sheet 'Samples'), n = 1
# PKN1 = conditions: read-out: apparent Kd, compound concentrations: 100 nM and 1000 nM (sheet 'Samples'), n = 1
# PKN2 = conditions: read-out: apparent Kd, compound concentrations: 100 nM and 1000 nM (sheet 'Samples'), n = 1
# PRKACA = conditions: read-out: apparent Kd; compound concentrations: 100 nM and 1000 nM (sheet 'Samples'), CATDS: 0.118024991958308; n = 1
# PRKACB = conditions: read-out: apparent Kd; compound concentrations: 100 nM and 1000 nM (sheet 'Samples'), CATDS: 8.0327411283578495E-2; n = 1
# PRKG1 = conditions: read-out: apparent Kd; compound concentrations: 100 nM and 1000 nM (sheet 'Samples'), CATDS: 6.8591269035778196E-2; n = 1
# PRKX = conditions: read-out: apparent Kd; compound concentrations: 100 nM and 1000 nM (sheet 'Samples'), CATDS: 6.1188840569936599E-2; n = 1
# ROCK1 = conditions: read-out: apparent Kd, compound concentrations: 100 nM and 1000 nM (sheet 'Samples'), n = 1
# ROCK2 = conditions: read-out: apparent Kd, compound concentrations: 100 nM and 1000 nM (sheet 'Samples'), n = 1
# TP53RK = conditions: read-out: apparent Kd; compound concentrations: 100 nM and 1000 nM (sheet 'Samples'), CATDS: 4.1650793572711099E-2; n = 1
# CIT = conditions: read-out: apparent Kd; compound concentrations: 100 nM and 1000 nM (sheet 'Samples'), CATDS: 4.1257824798939802E-2; n = 1
# MELK = conditions: read-out: apparent Kd; compound concentrations: 100 nM and 1000 nM (sheet 'Samples'), CATDS: 3.9798752380349897E-2; n = 1
# PIM2 = conditions: read-out: apparent Kd; compound concentrations: 100 nM and 1000 nM (sheet 'Samples'), CATDS: 3.9305369436655899E-2; n = 1
# PKN3 = conditions: read-out: apparent Kd; compound concentrations: 100 nM and 1000 nM (sheet 'Samples'), CATDS: 7.5123616152450098E-2; n = 1
# PRKCI = conditions: read-out: apparent Kd; compound concentrations: 100 nM and 1000 nM (sheet 'Samples'), CATDS: 3.9274053765020099E-2; n = 1
# CAMK2B = conditions: read-out: apparent Kd; compound concentrations: 100 nM and 1000 nM (sheet 'Samples'), CATDS: 0.21240793687588; n = 1
# CAMK2D = conditions: read-out: apparent Kd; compound concentrations: 100 nM and 1000 nM (sheet 'Samples'), CATDS: 0.22355141461127601; n = 1
# CAMK2G = conditions: read-out: apparent Kd; compound concentrations: 100 nM and 1000 nM (sheet 'Samples'), CATDS: 0.16282933819825701; n = 1
# MAPK1 = conditions: read-out: apparent Kd; compound concentrations: 100 nM and 1000 nM (sheet 'Samples'), CATDS: 0.13886491205571; n = 1
# MTHFD1 = conditions: read-out: apparent Kd; compound concentrations: 100 nM and 1000 nM (sheet 'Samples'), CATDS: 0.112540621038884; n = 1
# HSPE1 = conditions: read-out: apparent Kd; compound concentrations:100 nM and 1000 nM (sheet 'Samples'); n = 1
# CDK2 = conditions: read-out: apparent Kd; compound concentrations:100 nM and 1000 nM (sheet 'Samples'); n = 1
# ILK = conditions: read-out: apparent Kd; compound concentrations:100 nM and 1000 nM (sheet 'Samples'); n = 1
# OPA1 = conditions: read-out: apparent Kd; compound concentrations:100 nM and 1000 nM (sheet 'Samples'); n = 1
# SMC4 = conditions: read-out: apparent Kd; compound concentrations:100 nM and 1000 nM (sheet 'Samples'); n = 1
# VDAC3 = conditions: read-out: apparent Kd; compound concentrations:100 nM and 1000 nM (sheet 'Samples'); n = 1
# [1] = compound concentrations:100 nM and 1000 nM (sheet 'Samples')
smiles,measurement,setting,value
O=C(Nc1n[nH]c2nc(-c3ccccc3)c(Br)cc12)C1CC1 [SB-708998],potency estimated from few doses,CDC42BPG; [1],1880 nM
same,potency estimated from few doses,IRAK3,1410 nM
same,potency estimated from few doses,MAPK14; [1],1640 nM
same,potency estimated from few doses,PIK3CA,245 nM
same,potency estimated from few doses,PIK3CD,187 nM
same,potency estimated from few doses,PIM1,1280 nM
same,potency estimated from few doses,STK16; [1],1890 nM
O=C(Nc1n[nH]c2cc(-c3ccccc3)ccc12)C1CC1 [SB-732941],potency estimated from few doses,"CDC42BPG; compound concentrations: 100 nM and 1000 nM (sheet 'Samples'), CATDS: 0.214831425335373",2210 nM
same,potency estimated from few doses,MYLK3,1450 nM
same,potency estimated from few doses,NLK,1380 nM
same,potency estimated from few doses,TNIK,1420 nM
Cl.Cn1cc(C2=C(c3cn(CCCN)c4ccccc34)C(=O)NC2=O)c2ccccc21 [RO0317549-002],potency estimated from few doses,CAMK4,1430 nM
same,potency estimated from few doses,CDK4,1650 nM
same,potency estimated from few doses,CDKL5,2060 nM
same,potency estimated from few doses,CLK1,1850 nM
same,potency estimated from few doses,GSK3A; [1],136 nM
same,potency estimated from few doses,GSK3B; [1],115 nM
same,potency estimated from few doses,ICK,109 nM
same,potency estimated from few doses,MERTK,1370 nM
same,potency estimated from few doses,PRKCA; [1],117 nM
same,potency estimated from few doses,PRKCB,606 nM
same,potency estimated from few doses,PRKCD; [1],93.3 nM
same,potency estimated from few doses,PRKCQ,566 nM
same,potency estimated from few doses,RPS6KA6,44.1 nM
same,potency estimated from few doses,RPS6KB1; [1],1180 nM
NCCC(NC(=O)c1cc(Br)c(-c2ccnc3[nH]ccc23)s1)c1ccccc1.NCCC(NC(=O)c1cc(Br)c(-c2ccnc3[nH]ccc23)s1)c1ccccc1.O=C(O)C(F)(F)F.O=C(O)C(F)(F)F (centres unmarked) [GSK1307810A],potency estimated from few doses,CDC42BPA; CATDS: 7.0311293069570804E-2,227 nM
same,potency estimated from few doses,CDC42BPB; CATDS: 0.16933732506395899,30.4 nM
same,potency estimated from few doses,"CDC42BPG; compound concentrations: 100 nM and 1000 nM (sheet 'Samples'), CATDS: 0.24390813090815999",17.2 nM
same,potency estimated from few doses,LATS1; CATDS: 4.6540265787969097E-2,1110 nM
same,potency estimated from few doses,PKN1; CATDS: 4.7667379026866498E-2,988 nM
same,potency estimated from few doses,PKN2; CATDS: 4.4394319464929097E-2,1410 nM
same,potency estimated from few doses,PRKACA,60.2 nM
same,potency estimated from few doses,PRKACB,153 nM
same,potency estimated from few doses,"PRKCA; compound concentrations: 100 nM and 1000 nM (sheet 'Samples'), CATDS: 4.1587552070859297E-2",2070 nM
same,potency estimated from few doses,"PRKCD; compound concentrations: 100 nM and 1000 nM (sheet 'Samples'), CATDS: 4.48878810193531E-2",1330 nM
same,potency estimated from few doses,PRKG1,245 nM
same,potency estimated from few doses,PRKX,360 nM
same,potency estimated from few doses,ROCK1; CATDS: 0.14218227493934099,41.6 nM
same,potency estimated from few doses,ROCK2; CATDS: 0.152164814838194,36.7 nM
same,potency estimated from few doses,TP53RK,2050 nM
NCc1ccc(-n2c(-c3nonc3N)nc3cnccc32)cc1 [SB-750140],potency estimated from few doses,CDC42BPA; CATDS: 5.2351316008414299E-2,660 nM
same,potency estimated from few doses,CDC42BPB; CATDS: 8.8336954775193793E-2,173 nM
same,potency estimated from few doses,"CDC42BPG; compound concentrations: 100 nM and 1000 nM (sheet 'Samples'), CATDS: 4.2033135949813498E-2",1420 nM
same,potency estimated from few doses,CIT,1530 nM
same,potency estimated from few doses,"GSK3A; compound concentrations: 100 nM and 1000 nM (sheet 'Samples'), CATDS: 6.6590939053141299E-2",339 nM
same,potency estimated from few doses,"GSK3B; compound concentrations: 100 nM and 1000 nM (sheet 'Samples'), CATDS: 5.7473079866645002E-2",502 nM
same,potency estimated from few doses,LATS1; CATDS: 9.7617752181751005E-2,139 nM
same,potency estimated from few doses,MELK,1800 nM
same,potency estimated from few doses,PIM2,1910 nM
same,potency estimated from few doses,PKN1; CATDS: 5.10787631229489E-2,712 nM
same,potency estimated from few doses,PKN2; CATDS: 0.10529576550344701,118 nM
same,potency estimated from few doses,PKN3,252 nM
same,potency estimated from few doses,"PRKCD; compound concentrations: 100 nM and 1000 nM (sheet 'Samples'), CATDS: 4.7600533204707897E-2",895 nM
same,potency estimated from few doses,PRKCI,1910 nM
same,potency estimated from few doses,ROCK1; CATDS: 0.30602984254096799,16.3 nM
same,potency estimated from few doses,ROCK2; CATDS: 0.35552561268284599,12.9 nM
same,potency estimated from few doses,"RPS6KB1; compound concentrations: 100 nM and 1000 nM (sheet 'Samples'), CATDS: 4.4674945957763799E-2",1120 nM
N#Cc1cccc(C(=O)NC2CCN(c3ccnc(Nc4ccc(F)cc4)n3)C2)c1 (centres unmarked) [GSK1379708A],potency estimated from few doses,CAMK2B,395 nM
same,potency estimated from few doses,CAMK2D,364 nM
same,potency estimated from few doses,CAMK2G,631 nM
same,potency estimated from few doses,"MAPK14; compound concentrations: 100 nM and 1000 nM (sheet 'Samples'), CATDS: 0.12639229047772599",1100 nM
same,potency estimated from few doses,MAPK1,879 nM
same,potency estimated from few doses,MTHFD1,1500 nM
same,potency estimated from few doses,"STK16; compound concentrations: 100 nM and 1000 nM (sheet 'Samples'), CATDS: 0.103320343146107",1980 nM
O=C(Nc1n[nH]c2nc(-c3ccccc3)ccc12)C1CC1 [SB-708999],potency estimated from few doses,CDC42BPG; [1],1760 nM
same,potency estimated from few doses,HSPE1,296 nM
O=C(Nc1n[nH]c2nc(-c3nccs3)c(Br)cc12)C1CC1 [SB-742251],potency estimated from few doses,CAMK4,1800 nM
same,potency estimated from few doses,CDK2,1640 nM
same,potency estimated from few doses,CDK4,1480 nM
same,potency estimated from few doses,GSK3A; [1],873 nM
same,potency estimated from few doses,ILK,2010 nM
same,potency estimated from few doses,OPA1,1520 nM
same,potency estimated from few doses,SMC4,1950 nM
same,potency estimated from few doses,VDAC3,2000 nM

# — publication PMC11062922 (Nature Chemical Biology, 2023)
